This is an account of results in PubChem BioAssay.

Test [1] is described as follows: antimalarial activity against Dd2 strain (AID 2302;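 active = growth inhibition above 50% at the single 2 µM test dose, taken to imply half-maximal potency below 2 µM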;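 note: 0% = DMSO untreated growth and 100% = chloroquine plus artemisinin killed control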). To be noted: P. falciparum Dd2 in RBCs, LDH growth readout, 72 h; at 2 µM; hits give high values.
Test [2] is described as follows: human hepatoma cell viability loss – ATP luminescence, cytotoxicity control for P. falciparum antimalarial project, primary screen (AID 2303;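 active = inhibition above 50%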;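 note: 0% = DMSO wells and 100% = digitonin-killed cells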). To be noted: HepG2 viability, 24-48 h, at 10 µM, hits give high values.
In test [3] the target is L-lactate dehydrogenase (Plasmodium falciparum (isolate CDC / Honduras)) (UniProt Q27743). The test can be described thus: PfLDH activity inhibition – cell lysate, 3D7 strain, counter-screen for P. falciparum growth inhibition project (AID 2304).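 Note: 0% = vehicle and 100% = reference inhibitor.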 The note with it: P. falciparum 3D7 crude extract, LDH APAD/NBT absorbance; at 2 µM; hits give high values. On the technique in general: Counterscreens check selectivity or assay interference.
L-lactate dehydrogenase (Plasmodium falciparum (isolate CDC / Honduras)), sequence (Q27743 whole entry, looked up): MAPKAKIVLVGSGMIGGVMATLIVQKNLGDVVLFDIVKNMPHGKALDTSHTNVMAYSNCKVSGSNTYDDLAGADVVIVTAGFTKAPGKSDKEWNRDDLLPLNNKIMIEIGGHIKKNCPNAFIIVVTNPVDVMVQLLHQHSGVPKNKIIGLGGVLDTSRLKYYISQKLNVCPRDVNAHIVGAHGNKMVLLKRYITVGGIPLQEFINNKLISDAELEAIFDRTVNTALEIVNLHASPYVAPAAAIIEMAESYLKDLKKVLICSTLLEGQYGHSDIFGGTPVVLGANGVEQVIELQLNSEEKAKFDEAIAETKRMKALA

Test [4] can be described thus: inhibition of 3D7 malaria parasite growth – strain 3D7 (AID 2306).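 Note: 0% = DMSO wells and 100% = chloroquine plus artemisinin control wells.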 The note with it: P. falciparum 3D7 erythrocytic growth, LDH absorbance, 72 h; at 2 µM; hits give high values.
For test [5], the target named is Calcium-dependent protein kinase 1 (Plasmodium falciparum (isolate 3D7)) (UniProt P62344). The test can be described thus: PfCDPK1 kinase inhibitors, biochemical, TCAMS library (AID 1159585; cut-off not given, nearly all actives have IC50 up to about 0.98 µM;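 note: inhibitors leave more ATP so luminescence rises with inhibition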). To be noted: recombinant PfCDPK1, Kinase-Glo ATP depletion luminescence. (In Kinase-Glo more light means more ATP remaining.)
Calcium-dependent protein kinase 1 (Plasmodium falciparum (isolate 3D7)), sequence (P62344 whole entry, looked up): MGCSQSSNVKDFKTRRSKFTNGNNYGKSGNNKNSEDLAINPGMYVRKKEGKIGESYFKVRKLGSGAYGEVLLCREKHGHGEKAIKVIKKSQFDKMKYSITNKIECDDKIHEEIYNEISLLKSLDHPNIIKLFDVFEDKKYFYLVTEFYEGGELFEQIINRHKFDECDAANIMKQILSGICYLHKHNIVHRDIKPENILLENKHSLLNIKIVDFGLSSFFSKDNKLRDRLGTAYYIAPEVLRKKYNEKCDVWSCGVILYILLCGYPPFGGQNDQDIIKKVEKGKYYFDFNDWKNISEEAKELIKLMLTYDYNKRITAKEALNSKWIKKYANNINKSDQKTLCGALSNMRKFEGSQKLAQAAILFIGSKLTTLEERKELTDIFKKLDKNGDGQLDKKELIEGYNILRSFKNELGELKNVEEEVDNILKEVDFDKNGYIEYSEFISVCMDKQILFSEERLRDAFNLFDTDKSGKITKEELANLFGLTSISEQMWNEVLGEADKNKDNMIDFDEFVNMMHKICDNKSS
The target of test [6] is Plasmodium falciparum protein kinase 6 (PK6, PF3D7_1337100) (UniProt Q8IDW1). Nature of the test: PfPK6 kinase inhibitors, biochemical, TCAMS library (AID 1159586). To be noted: recombinant PfPK6, Kinase-Glo ATP depletion luminescence.
Plasmodium falciparum protein kinase 6 (PK6, PF3D7_1337100), sequence (Q8IDW1 1-305): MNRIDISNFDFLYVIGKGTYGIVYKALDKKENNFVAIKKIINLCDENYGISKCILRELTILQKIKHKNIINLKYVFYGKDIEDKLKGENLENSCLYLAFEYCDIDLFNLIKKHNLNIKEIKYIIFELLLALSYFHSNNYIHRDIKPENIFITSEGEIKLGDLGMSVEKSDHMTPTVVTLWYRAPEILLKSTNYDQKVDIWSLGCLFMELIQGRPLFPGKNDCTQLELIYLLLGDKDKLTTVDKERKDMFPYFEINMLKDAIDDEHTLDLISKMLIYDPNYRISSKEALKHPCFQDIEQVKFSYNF
Test [7] has as its target Protein kinase 7 (PK7), Plasmodium falciparum 3D7 (PF3D7_0213400) (UniProt Q7YTF7). Nature of the test: inhibition of Plasmodium PK7 catalytic activity – biochemical, TCAMS antimalarial set, Kinase-Glo luminescence (AID 1159587). To be noted: recombinant PfPK7, Kinase-Glo ATP depletion luminescence.
The target of test [8] is Calcium-dependent protein kinase 4 (Plasmodium falciparum (isolate 3D7)) (UniProt Q8IBS5). The test can be described thus: PfCDPK4 kinase inhibitors, biochemical, TCAMS library (AID 1159588; cut-off not given, nearly all actives have IC50 up to about 0.91 µM). To be noted: recombinant PfCDPK4, Kinase-Glo ATP depletion luminescence.
Calcium-dependent protein kinase 4 (Plasmodium falciparum (isolate 3D7)), sequence (Q8IBS5 whole entry, looked up): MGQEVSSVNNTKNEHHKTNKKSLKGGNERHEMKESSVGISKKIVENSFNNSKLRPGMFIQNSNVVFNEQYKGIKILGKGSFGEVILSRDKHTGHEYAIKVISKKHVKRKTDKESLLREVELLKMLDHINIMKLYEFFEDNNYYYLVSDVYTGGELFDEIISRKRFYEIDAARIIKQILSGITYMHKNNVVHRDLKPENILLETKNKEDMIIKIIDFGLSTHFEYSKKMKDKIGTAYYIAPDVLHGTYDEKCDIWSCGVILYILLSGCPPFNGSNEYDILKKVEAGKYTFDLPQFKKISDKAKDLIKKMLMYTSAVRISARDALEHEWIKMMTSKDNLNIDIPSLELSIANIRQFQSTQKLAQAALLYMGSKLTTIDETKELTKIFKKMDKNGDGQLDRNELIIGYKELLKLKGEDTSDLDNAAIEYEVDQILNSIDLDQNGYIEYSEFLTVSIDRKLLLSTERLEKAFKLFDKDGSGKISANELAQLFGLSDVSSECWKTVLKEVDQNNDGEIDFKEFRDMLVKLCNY

A number with no mark means an inactive call. For some assays here: Results with a measured potency or affinity are listed apart. Calls of active or inactive are those of the source. Unless noted, the rule behind the calls is not given here.

Protein kinase 7 (PK7), Plasmodium falciparum 3D7 (PF3D7_0213400), sequence (Q7YTF7 1-343): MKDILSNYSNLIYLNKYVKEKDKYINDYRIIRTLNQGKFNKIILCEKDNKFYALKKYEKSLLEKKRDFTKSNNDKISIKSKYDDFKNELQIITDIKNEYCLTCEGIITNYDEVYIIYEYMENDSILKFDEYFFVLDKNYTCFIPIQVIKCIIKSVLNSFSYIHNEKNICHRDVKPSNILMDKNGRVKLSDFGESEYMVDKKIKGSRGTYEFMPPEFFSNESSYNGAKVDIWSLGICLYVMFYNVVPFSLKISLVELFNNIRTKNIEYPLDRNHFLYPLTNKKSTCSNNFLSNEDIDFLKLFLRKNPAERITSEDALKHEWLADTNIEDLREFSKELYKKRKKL

Broadly, the inhibition is the drop in the measured response relative to a control, in per cent. For the compound `Cc1cc2ccc(CNCCc3ccccc3Br)cc2nc1N`, the growth inhibition in test [1] was 48%; in test [4], 101% (active). The inhibition in test [2] was -1%; in test [3], 1%. In addition, the outcome in test [5], in test [6], in test [7] and in test [8] was inactive.
Turning to `Cc1c(C)c2c(c(C)c1O)CC[C@@](C)(C(=O)NC1CCC(CN3CCC(c4c[nH]c5ccccc45)CC3)CC1)O2` (stereo partly drawn), the results for the growth inhibition in test [1] and in test [4] were 57% (active) and 92% (active), respectively. In addition, the inhibition in test [2] is 29%; in test [3], -2%. Further, the result in test [5], in test [6], in test [7] and in test [8] was inactive.
On to `CN1CC=C(c2c[nH]c3ccc(C(=O)c4nccs4)cc23)CC1`, for which the growth inhibition in test [1] is 73% (active); in test [4], 89% (active). Further, the inhibition in test [3] is 7%. The result in test [5], in test [6], in test [7] and in test [8] was inactive.
With `CC(Cc1ccc(NC(=O)CCCc2ccccc2)cc1)NCCc1cccc(Cl)c1` (stereo not drawn), the figures for the growth inhibition in test [1] and in test [4] were 3% and 94% (active), respectively. Also, the inhibition in test [2] is 12%; in test [3], -5%. Moreover, the outcome in test [5], in test [6], in test [7] and in test [8] was inactive.
For `CCC(C)(C)N[C@@H](C)[C@@H](O)c1ccc(C(F)(F)F)cc1`, the growth inhibition in test [1] was 90% (active); in test [4], 97% (active). For the same compound, in test [3], the inhibition is 2%. In addition, the outcome in test [5], in test [6], in test [7] and in test [8] was inactive.
